Results reported in the supplement of paper PMC10849652.
About 8,800 targets were measured; listed, in parts, are those with a hit and a random draw of the rest. About 0.5% of all pairs of compound and target were hits. A number with no mark means an inactive call.

Key:
Experiment in all cases: log2 fold change, soluble protein after heating vs DMSO (PISA); higher = thermal stabilisation; K562 lysate, 10 uM; active = over 0.2 and 3.5 SD of the protein, either way, in both replicates (recomputed)
erlotinib = compound: C#Cc1cccc(Nc2ncnc3cc(OCCOC)c(OCCOC)cc23)c1 [erlotinib]
In short: (§1)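 Following dounce homogenisation of K562 pellets in PBS pH 7.4 with 1 mM MgCl2, crude extract at 1 mg/mL protein was incubated for 30 min with 10 μM compound. Aliquots were then heated for 3 min over 48°C-58°C and pooled, NP-40 was added to 0.5% at 4°C, and soluble protein was recovered as the supernatant at 21,000xg for 90 min. Channel-sum-equalised TMTpro 16plex LC-MS/MS quantified this protein. Each value, from duplicates, is a log-two fold change in thermal stability relative to solvent controls.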

[1] = compound: C/C(=N\NC(=O)C1=CC(=CC=C1)S(=O)(=O)N2CCOCC2)/C3=C(C=CC(=C3)Cl)O
In short: as §1

[2] = compound: C1=CC(=CC=C1C2=NC3=C(N2)C=C(C=C3)C(=O)N)OC4=CC=C(C=C4)Cl
In short: as §1

[3] = compound: C1=CC2=C(C=CC(=C2)/C=C\3/C(=O)NC(=NCC4=CC=CS4)S3)N=C1
In short: as §1

[4] = compound: C1=CC2=NC=CN=C2C=C1/C=C/3\C(=O)NC(=O)S3
In short: as §1

[5] = compound: C1=CC=C(C=C1)C2=NC(=C(N2)C3=CC=NC=C3)C4=CC(=C(C=C4)Cl)O
In short: as §1

[6] = compound: C1=CC=C2C(=C1)C3=NNC4=CC=CC(=C43)C2=O
In short: as §1

[7] = compound: C1CCN(C1)C(=O)NC2=CC=CC(=C2)NC3=NC=C(C(=N3)NCCC4=CN=CN4)Br
In short: as §1

[8] = compound: C1CN(CCC1(CC2=CC=C(C=C2)Cl)N)C3=NC=NC4=C3C=CN4
In short: as §1

IRAK-1-4 Inhibitor I = compound: C1COCCN1CCN2C3=CC=CC=C3N=C2NC(=O)C4=CC(=CC=C4)[N+](=O)[O-] [IRAK-1-4 Inhibitor I]
In short: as §1

Chain of UniProt P23443 (P23443 whole entry, looked up): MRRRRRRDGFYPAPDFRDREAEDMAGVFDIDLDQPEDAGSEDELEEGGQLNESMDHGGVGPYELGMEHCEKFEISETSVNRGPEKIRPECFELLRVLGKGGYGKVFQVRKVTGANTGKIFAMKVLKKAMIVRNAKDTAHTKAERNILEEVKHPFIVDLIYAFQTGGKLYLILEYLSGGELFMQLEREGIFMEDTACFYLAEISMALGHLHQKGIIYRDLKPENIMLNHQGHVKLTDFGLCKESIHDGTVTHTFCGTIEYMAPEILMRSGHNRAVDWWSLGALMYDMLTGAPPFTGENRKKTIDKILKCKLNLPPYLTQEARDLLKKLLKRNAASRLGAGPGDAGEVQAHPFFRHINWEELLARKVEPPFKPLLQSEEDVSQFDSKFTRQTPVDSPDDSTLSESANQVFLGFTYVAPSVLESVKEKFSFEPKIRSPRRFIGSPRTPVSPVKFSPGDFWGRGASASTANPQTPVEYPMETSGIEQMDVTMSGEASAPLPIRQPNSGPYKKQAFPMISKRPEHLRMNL
Chain of UniProt Q8NC44 (Q8NC44 whole entry, looked up): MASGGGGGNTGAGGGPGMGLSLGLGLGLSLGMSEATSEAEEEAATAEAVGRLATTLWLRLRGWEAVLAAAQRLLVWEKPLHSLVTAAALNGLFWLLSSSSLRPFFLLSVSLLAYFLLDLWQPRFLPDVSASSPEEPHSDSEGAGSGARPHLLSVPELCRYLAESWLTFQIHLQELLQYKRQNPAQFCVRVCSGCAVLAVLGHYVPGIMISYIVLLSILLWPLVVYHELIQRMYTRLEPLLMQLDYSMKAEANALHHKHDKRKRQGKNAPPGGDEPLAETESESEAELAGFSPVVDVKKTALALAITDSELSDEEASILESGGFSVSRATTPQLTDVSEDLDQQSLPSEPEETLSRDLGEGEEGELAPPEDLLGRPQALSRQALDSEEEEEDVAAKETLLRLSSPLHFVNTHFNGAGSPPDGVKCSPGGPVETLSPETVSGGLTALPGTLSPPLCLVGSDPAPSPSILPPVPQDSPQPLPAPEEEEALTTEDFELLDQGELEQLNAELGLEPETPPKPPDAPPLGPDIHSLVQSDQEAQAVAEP
Chain of UniProt P35250 (P35250 whole entry, looked up): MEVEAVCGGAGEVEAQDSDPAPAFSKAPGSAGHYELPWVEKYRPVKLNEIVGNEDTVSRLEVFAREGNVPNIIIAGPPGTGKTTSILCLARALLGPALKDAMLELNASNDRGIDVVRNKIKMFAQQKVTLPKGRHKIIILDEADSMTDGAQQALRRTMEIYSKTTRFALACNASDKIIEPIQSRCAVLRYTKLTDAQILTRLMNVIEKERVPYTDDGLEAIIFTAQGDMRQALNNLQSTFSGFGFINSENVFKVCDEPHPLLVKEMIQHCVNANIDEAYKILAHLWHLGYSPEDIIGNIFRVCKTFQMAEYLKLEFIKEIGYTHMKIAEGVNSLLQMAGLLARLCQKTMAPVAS
Chain of UniProt P38159 (P38159 whole entry, looked up): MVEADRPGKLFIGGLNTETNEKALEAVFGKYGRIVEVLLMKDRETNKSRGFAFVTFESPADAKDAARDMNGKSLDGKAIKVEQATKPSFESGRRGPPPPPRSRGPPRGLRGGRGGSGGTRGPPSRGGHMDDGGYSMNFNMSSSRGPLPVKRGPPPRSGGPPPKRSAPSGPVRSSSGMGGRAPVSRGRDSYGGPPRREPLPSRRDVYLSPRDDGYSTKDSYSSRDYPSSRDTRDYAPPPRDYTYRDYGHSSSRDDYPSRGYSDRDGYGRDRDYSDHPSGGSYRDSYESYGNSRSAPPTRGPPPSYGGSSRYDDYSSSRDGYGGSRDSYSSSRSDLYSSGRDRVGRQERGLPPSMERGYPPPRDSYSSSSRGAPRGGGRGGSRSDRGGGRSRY
Chain of UniProt P55735 (P55735 whole entry, looked up): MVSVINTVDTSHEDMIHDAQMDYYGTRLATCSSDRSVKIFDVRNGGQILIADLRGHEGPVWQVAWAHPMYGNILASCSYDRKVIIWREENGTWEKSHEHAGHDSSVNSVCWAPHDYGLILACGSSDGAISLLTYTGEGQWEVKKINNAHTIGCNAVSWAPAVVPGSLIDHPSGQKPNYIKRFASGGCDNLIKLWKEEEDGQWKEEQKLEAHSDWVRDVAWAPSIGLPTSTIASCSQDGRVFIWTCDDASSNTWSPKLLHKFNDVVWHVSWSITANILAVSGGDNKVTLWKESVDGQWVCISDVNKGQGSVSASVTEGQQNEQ
Chain of UniProt Q9H1K0 (Q9H1K0 whole entry, looked up): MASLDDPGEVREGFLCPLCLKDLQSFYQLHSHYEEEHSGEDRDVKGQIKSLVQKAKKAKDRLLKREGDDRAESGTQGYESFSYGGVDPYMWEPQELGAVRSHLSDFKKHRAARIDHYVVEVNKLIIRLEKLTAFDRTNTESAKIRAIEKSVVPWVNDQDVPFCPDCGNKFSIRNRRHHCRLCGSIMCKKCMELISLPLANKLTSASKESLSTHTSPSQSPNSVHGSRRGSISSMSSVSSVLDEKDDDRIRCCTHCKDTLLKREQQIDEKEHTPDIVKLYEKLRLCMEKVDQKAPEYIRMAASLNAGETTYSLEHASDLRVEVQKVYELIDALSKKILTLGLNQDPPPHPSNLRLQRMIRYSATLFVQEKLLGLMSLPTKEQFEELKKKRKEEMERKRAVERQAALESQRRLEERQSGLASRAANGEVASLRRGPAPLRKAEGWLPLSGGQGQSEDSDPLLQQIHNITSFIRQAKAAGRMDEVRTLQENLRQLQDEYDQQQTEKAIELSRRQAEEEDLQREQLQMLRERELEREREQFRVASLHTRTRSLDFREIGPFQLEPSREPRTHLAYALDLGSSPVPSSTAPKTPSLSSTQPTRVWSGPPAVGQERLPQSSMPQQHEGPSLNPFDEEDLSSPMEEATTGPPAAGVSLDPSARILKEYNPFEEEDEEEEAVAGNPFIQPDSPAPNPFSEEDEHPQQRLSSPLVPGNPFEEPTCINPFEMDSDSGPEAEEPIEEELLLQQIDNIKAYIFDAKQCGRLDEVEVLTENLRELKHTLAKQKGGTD
Chain of UniProt Q96EE3 (Q96EE3 whole entry, looked up): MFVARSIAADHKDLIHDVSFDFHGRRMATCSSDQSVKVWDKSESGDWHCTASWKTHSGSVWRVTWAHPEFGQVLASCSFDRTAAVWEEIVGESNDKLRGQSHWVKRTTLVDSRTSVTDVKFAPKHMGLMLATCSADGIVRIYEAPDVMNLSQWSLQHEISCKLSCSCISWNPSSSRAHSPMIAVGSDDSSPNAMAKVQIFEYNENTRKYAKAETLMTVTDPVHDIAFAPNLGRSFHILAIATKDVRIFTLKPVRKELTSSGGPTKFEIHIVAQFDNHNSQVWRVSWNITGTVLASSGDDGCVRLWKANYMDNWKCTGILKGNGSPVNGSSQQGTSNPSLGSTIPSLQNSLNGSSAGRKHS
Chain of UniProt P11233 (P11233 whole entry, looked up): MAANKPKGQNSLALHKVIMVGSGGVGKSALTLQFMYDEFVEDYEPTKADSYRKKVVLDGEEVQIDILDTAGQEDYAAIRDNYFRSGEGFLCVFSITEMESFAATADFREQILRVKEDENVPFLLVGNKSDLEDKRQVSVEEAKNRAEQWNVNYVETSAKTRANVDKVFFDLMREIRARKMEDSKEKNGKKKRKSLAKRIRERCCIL
Chain of UniProt Q96DM3 (Q96DM3 whole entry, looked up): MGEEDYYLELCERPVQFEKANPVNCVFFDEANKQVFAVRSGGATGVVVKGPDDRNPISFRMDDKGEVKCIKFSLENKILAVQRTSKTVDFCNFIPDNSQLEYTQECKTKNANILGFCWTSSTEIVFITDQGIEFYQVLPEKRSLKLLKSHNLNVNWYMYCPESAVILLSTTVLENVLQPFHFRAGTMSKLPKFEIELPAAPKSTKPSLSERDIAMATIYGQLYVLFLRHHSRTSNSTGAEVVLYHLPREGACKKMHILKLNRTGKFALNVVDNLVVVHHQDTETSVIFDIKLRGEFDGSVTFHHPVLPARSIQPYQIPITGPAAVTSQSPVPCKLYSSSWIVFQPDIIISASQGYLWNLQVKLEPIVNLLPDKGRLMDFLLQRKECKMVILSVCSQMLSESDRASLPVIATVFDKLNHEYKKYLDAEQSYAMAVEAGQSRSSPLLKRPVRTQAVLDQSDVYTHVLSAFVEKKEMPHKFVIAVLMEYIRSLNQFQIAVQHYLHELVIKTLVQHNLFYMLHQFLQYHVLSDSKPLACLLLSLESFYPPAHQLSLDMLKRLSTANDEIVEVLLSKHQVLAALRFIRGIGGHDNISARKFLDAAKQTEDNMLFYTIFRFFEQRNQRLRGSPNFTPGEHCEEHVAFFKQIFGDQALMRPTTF
Chain of UniProt Q5TBB1 (Q5TBB1 whole entry, looked up): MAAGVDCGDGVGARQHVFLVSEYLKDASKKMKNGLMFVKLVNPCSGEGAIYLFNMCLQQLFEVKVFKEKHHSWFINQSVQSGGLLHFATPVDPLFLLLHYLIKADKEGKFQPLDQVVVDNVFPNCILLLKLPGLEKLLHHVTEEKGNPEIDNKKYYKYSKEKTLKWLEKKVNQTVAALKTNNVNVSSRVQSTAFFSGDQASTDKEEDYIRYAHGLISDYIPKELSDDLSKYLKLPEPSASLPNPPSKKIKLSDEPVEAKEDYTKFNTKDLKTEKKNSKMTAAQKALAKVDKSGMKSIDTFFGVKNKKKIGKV
Chain of UniProt Q92930 (Q92930 whole entry, looked up): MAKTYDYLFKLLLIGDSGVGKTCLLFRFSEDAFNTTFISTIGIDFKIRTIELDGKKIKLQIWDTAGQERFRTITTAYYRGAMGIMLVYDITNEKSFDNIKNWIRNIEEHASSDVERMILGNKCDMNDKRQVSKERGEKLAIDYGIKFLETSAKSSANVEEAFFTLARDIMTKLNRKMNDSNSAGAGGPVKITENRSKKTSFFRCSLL
Chain of UniProt Q5HYI8 (Q5HYI8 whole entry, looked up): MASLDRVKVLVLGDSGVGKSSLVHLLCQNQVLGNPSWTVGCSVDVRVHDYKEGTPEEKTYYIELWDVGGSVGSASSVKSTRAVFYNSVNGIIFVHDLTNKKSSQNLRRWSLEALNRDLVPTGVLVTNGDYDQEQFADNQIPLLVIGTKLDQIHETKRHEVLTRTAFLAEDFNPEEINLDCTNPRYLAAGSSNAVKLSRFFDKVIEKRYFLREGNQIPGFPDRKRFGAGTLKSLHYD

| Target | log2 fold change (erlotinib) | log2 fold change [1] | log2 fold change [2] | log2 fold change [3] | log2 fold change [4] | log2 fold change [5] | log2 fold change [6] | log2 fold change [7] | log2 fold change [8] | log2 fold change (IRAK-1-4 Inhibitor I) |
| --- | --- | --- | --- | --- | --- | --- | --- | --- | --- | --- |
| SEC13 isoform 3 (UniProt P55735) | 0.032 | 0.02 | 0.009 | -0.019 | 0 | -0.001 | -0.033 | -0.019 | 0.006 | -0.028 |
| ROCK1 (UniProt Q13464) | -0.01 | 0.029 | 0 | 0.075 | -0.036 | -0.004 | -0.041 | 0.008 | 0.075 | 0.004 |
| RBM5 (UniProt P52756) | 0.095 | -0.042 | 0.054 | 0.006 | -0.006 | 0.015 | -0.121 | -0.021 | -0.001 | -0.023 |
| SEH1L isoform 1 (UniProt Q96EE3) | -0.008 | 0.082 | -0.001 | -0.023 | 0.014 | -0.015 | -0.012 | -0.025 | 0.026 | 0.031 |
| RBM23 isoform 2 (UniProt Q86U06) | -0.056 | 0.007 | 0.012 | -0.106 | 0.148 | -0.052 | 0.001 | -0.175 | 0.091 | -0.004 |
| RBMX (UniProt P38159) | 0 | 0.019 | -0.056 | 0.016 | 0.013 | 0.025 | 0.018 | 0.06 | 0.029 | -0.012 |
| REEP6 (UniProt Q96HR9) | -0.023 | -0.026 | 0.008 | 0.077 | -0.06 | -0.029 | -0.069 | 0.021 | -0.022 | -0.05 |
| RNASEH2B (UniProt Q5TBB1) | -0.01 | 0.006 | -0.024 | 0.019 | -0.011 | 0.009 | 0.024 | -0.01 | -0.041 | -0.003 |
| RFC2 (UniProt P35250) | -0.004 | 0.017 | -0.059 | -0.017 | 0.018 | 0.004 | -0.013 | -0.011 | -0.031 | -0.013 |
| RCOR3 isoform 3 (UniProt Q9P2K3) | -0.033 | 0.025 | 0.022 | 0.009 | -0.006 | -0.017 | -0.012 | -0.02 | -0.015 | -0.015 |
| RAB8B (UniProt Q92930) | 0.013 | -0.042 | 0.049 | 0.113 | 0.004 | 0.034 | 0.125 | 0 | -0.006 | 0.035 |
| RFC4 (UniProt P35249) | 0.006 | 0.027 | -0.033 | -0.027 | 0.018 | 0.007 | -0.056 | -0.022 | -0.012 | -0.018 |
| RALGAPA1 isoform 6 (UniProt Q6GYQ0) | 0.056 | -0.093 | 0.098 | 0.065 | -0.105 | -0.064 | -0.015 | -0.042 | 0.031 | 0.004 |
| RANBP2 (UniProt P49792) | 0.017 | 0.014 | -0.004 | -0.011 | -0.012 | -0.004 | -0.038 | -0.001 | -0.007 | -0.019 |
| RAB3IL1 (UniProt E9PK89) | -0.016 | -0.075 | 0.124 | 0.013 | -0.048 | -0.04 | 0.093 | -0.034 | -0.12 | 0.109 |
| RETREG2 (UniProt Q8NC44) | -0.08 | 0.036 | -0.115 | -0.055 | 0.049 | 0.035 | -0.063 | 0.022 | 0.075 | 0.106 |

| Target | log2 fold change (erlotinib) | log2 fold change [1] | log2 fold change [2] | log2 fold change [3] | log2 fold change [4] | log2 fold change [5] | log2 fold change [6] | log2 fold change [7] | log2 fold change [8] | log2 fold change (IRAK-1-4 Inhibitor I) |
| --- | --- | --- | --- | --- | --- | --- | --- | --- | --- | --- |
| RALA (UniProt P11233) | 0.007 | -0.146 | -0.035 | -0.04 | 0.031 | -0.012 | 0.003 | -0.016 | 0.002 | 0.04 |
| RBM22 (UniProt Q9NW64) | 0.028 | -0.005 | 0.025 | -0.07 | 0.013 | -0.034 | -0.021 | -0.02 | 0.009 | 0.018 |
| RMC1 (UniProt Q96DM3) | 0.015 | -0.056 | 0.017 | -0.06 | 0.004 | -0.008 | -0.054 | -0.001 | 0.035 | 0.006 |
| RASA3 (UniProt Q14644) | 0.02 | -0.089 | 0.045 | -0.001 | 0.046 | 0.021 | 0.004 | -0.043 | -0.005 | 0.02 |
| SESN2 (UniProt P58004) | 0.043 | 0.102 | -0.007 | -0.017 | 0.023 | -0.037 | -0.07 | 0.051 | -0.014 | -0.048 |
| RAPGEF4 (UniProt Q8WZA2) | 0.181 | 0.057 | 0.049 | -0.016 | -0.019 | -0.092 | -0.195 | -0.043 | 0.12 | 0.184 |
| RABL3 (UniProt Q5HYI8) | 0.706 (active) | -0.019 | -0.025 | 0.011 | 0.008 | 0.96 (active) | -0.041 | 0.015 | 0.017 | 0.48 |
| RBSN (UniProt Q9H1K0) | -0.067 | -0.215 | 0.004 | -0.014 | -0.004 | 0.005 | 0.043 | 0.015 | 0.063 | 0.025 |
| RAC2 (UniProt P15153) | 0.009 | 0.018 | 0.014 | -0.035 | -0.01 | 0.012 | 0.034 | 0.069 | -0.036 | 0.024 |
| RPS6KB1 (UniProt P23443) | -0.017 | -0.018 | -0.034 | 0.013 | -0.001 | 0.083 | 0.322 (active) | 0.085 | 0.027 | 0.028 |
| RHOA (UniProt P61586) | 0.001 | -0.093 | 0.049 | -0.093 | -0.09 | 0.064 | 0.038 | -0.022 | 0.039 | -0.022 |
| RRAGA (UniProt Q7L523) | -0.022 | -0.019 | 0.001 | -0.065 | 0.118 | -0.107 | -0.008 | -0.062 | 0.005 | 0.026 |
| RFC5 (UniProt P40937) | 0.02 | 0.024 | -0.025 | 0.036 | -0.012 | 0.029 | -0.074 | 0.004 | 0.023 | 0.019 |
| RPS18 (UniProt P62269) | -0.021 | -0.088 | -0.007 | -0.006 | -0.004 | -0.012 | -0.007 | 0.005 | 0.004 | 0.047 |
| RNF213, A0A0A0MTC1 | 0.041 | 0.004 | 0 | 0.042 | 0.015 | 0.021 | -0.045 | -0.005 | 0.047 | 0.025 |
